The text below walks through data of PubChem BioAssay (NCI).

Compounds without any hit were thinned out: in the full panel of roughly 83,000, 20% have a hit.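 Testing used 96-well plates and a 48-hour single-concentration exposure. Example: -40 means 40% of the starting cells died.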 Unmarked numbers belong to inactive results. Calls of active or inactive are those of the source. Rule for the calls: active = growth percent below 10; inactive = the rest.

For the assay, the system named is SNB-19 CNS. Kind of assay: NCI-60 one-dose screen, 48 h (100 = growth as untreated, 0 = no growth, -100 = all killed). The conditions noted are these: 10 µM unless noted.
As for `O=C(O)CSCC(=O)Nc1cc(C(F)(F)F)ccc1Cl`, the growth was 106%.

Take `N=C(N)c1nn(C2OC(CO)C(O)C2O)c2nc[nH]c(=O)c12` (stereo not drawn): the growth was 5.88% (active).

For the compound `CC(C)C(=O)OCCOc1ccc(C(C)(C)C)cc1`, the growth was 98.8%.

For `OCCNc1ccccc1`, the growth is 116%.

Regarding `C/C(=N\Nc1ccc([N+](=O)[O-])cc1[N+](=O)[O-])c1ccc(Br)cc1`, the growth is 97.8%.

Take `O=C(Oc1ccccc1Cl)c1ccc(Cl)cc1Cl`: the growth was 99.6%.

In the case of `C=C(C)COc1ccc(C(C)(C)C)cc1`, the growth is 103%.

For the compound `CCC(C)c1c(N)n(S(=O)(=O)c2ccc(C)cc2)oc1=O` (stereo not drawn), the growth was 106%.

On to `Nc1ccn(C2CC(N)C(CO)O2)c(=O)n1` (stereo not drawn), for which the growth was 68.2%.

On to `CN(CCCN(C)CCC1CCCCC1)CCC1CCCCC1`, for which the growth was 77.3%.

On to `O=S(Cc1ccccc1)/C(=C/NC(=S)Nc1cc(Cl)ccc1Cl)c1ccccc1` (stereo not drawn), for which the growth is 104%.

With `Cc1c(Cl)cccc1N=C=S`, the growth was 93.5%.

Consider `CCCC1OC(c2ccco2)OCC1CC` (stereo not drawn), for which the growth is 98.2%.

Consider `CN1CCCN(C(c2ccccc2)c2ccc(Br)cc2)CC1` (stereo not drawn), for which the growth was 99.6%.

Regarding `OCCOc1ccc(-c2cc(-c3ccccn3)nc(-c3ccccn3)c2)cc1`, the growth is 20.6%.

In the case of `O=C(Nc1cccc(Cl)c1)c1ccc(Cl)cc1Cl`, the growth was 96.9%.

For `CC(=O)Oc1c(Cl)cccc1-c1ccccc1`, the growth was 98.9%.

Take `C/C=C/C1OCC(CC)C(CCC)O1` (stereo not drawn): the growth was 99.7%.

For `COc1cccc(C(=O)O)c1OC`, the growth was 106%.

Regarding `CC(C)C1CCC(C)C(O)C1` (stereo not drawn), the growth is 99.6%.

On to `COc1cc(CC#N)c([N+](=O)[O-])cc1OC`, for which the growth was 109%.

`CCCNS(=O)(=O)c1ccc(Cl)cc1`: the growth is 104%.

For `CCOC(=O)/C(C)=C\c1ccc(OC)c(OC)c1`, the growth was 107%.

As to `O=C(NCc1ccccc1)c1cccc([N+](=O)[O-])c1`, the growth was 95.1%.

Take `OCCc1ccc(Cl)cc1`: the growth was 96.5%.

Take `C/C(=N\O)c1ccccn1`: the growth is 95.2%.

On to `CC1(C)OC(=O)CC1=O`, for which the growth was 105%.

For the compound `O=C1C=Cc2ccccc2/C1=C/c1[nH]c(=O)[nH]c1O`, the growth was 34.1%.

On to `Nc1ncnc2c1ncn2C1OC(CO)C2OC21` (stereo not drawn), for which the growth was 118%.

As to `C=CCS(C)(=O)=O`, the growth is 101%.

Turning to `Cc1ccc(C2CCCCC2)cc1Br`, the growth is 95.6%.

For the compound `Cc1ccc2[nH]c3ccccc3c2c1`, the growth is 105%.

As for `Cc1ccc(/C=N/NC(N)=S)s1`, the growth is 103%.

Consider `O=S(=O)(O)c1cccnc1`, for which the growth was 96%.

Take `O=C(O)c1ccccc1Cc1ccc2c(c1)CCCC2`: the growth is 102%.

Take `Nc1cc(F)ccc1[N+](=O)[O-]`: the growth was 102%.

Turning to `CCOc1ccc(C(=O)O)cc1`, the growth was 112%.

In the case of `CCCCOC(=O)c1ccccc1O`, the growth is 102%.
